Source: the supplement of paper PMC6089552
Among all 3,200 compounds or so, about 300 (9.4%) showed activity. The sample holds actives, similar compounds and a random draw of the others, so the mix is not that of the screen.

Tested on: A673/TR/shEF
Test: cell viability (LOESS-normalised, relative to median of negative controls) (log2 ratio); higher = more viable cells (less compound effect), active = hit call of the paper (over 3 MAD below the median)
Settings: treatment time: 72 h
In short: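 A673/TR/shEF Ewing sarcoma cells were plated at 1,500 per well in 384-well plates and cultured with or without doxycycline, added 24 h before compounds, to induce EWS-FLI1 shRNA knockdown. Library compounds at two or more concentrations, alongside DMSO controls, were applied for three days. Cell viability was measured by CellTiter-Glo luminescence on an Envision reader. Readings were LOESS-corrected per plate, divided by the median of negative controls and log2-transformed, and hits were wells lying at least three median absolute deviations from the median of all screened wells.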

[1] = 0.103 µM, library screen: screen3, EWS-FLI1 expression: high (no doxycycline)
[2] = 0.103 µM, library screen: screen3, EWS-FLI1 expression: low (doxycycline-induced shRNA knockdown)
[3] = 0.308 µM, library screen: screen3, EWS-FLI1 expression: high (no doxycycline)
[4] = 0.308 µM, library screen: screen3, EWS-FLI1 expression: low (doxycycline-induced shRNA knockdown)
[5] = 0.926 µM, library screen: screen3, EWS-FLI1 expression: high (no doxycycline)
[6] = 0.926 µM, library screen: screen3, EWS-FLI1 expression: low (doxycycline-induced shRNA knockdown)
[7] = 2.8 µM, library screen: screen3, EWS-FLI1 expression: high (no doxycycline)
[8] = 2.8 µM, library screen: screen3, EWS-FLI1 expression: low (doxycycline-induced shRNA knockdown)
[9] = 8.3 µM, library screen: screen3, EWS-FLI1 expression: high (no doxycycline)
[10] = 8.3 µM, library screen: screen3, EWS-FLI1 expression: low (doxycycline-induced shRNA knockdown)
[11] = 25 µM, library screen: screen3, EWS-FLI1 expression: high (no doxycycline)
[12] = 25 µM, library screen: screen3, EWS-FLI1 expression: low (doxycycline-induced shRNA knockdown)
[13] = 0.25 µM, library screen: screen2, EWS-FLI1 expression: high (no doxycycline)
[14] = 0.25 µM, library screen: screen2, EWS-FLI1 expression: low (doxycycline-induced shRNA knockdown)
[15] = 2.5 µM, library screen: screen2, EWS-FLI1 expression: high (no doxycycline)
[16] = 2.5 µM, library screen: screen2, EWS-FLI1 expression: low (doxycycline-induced shRNA knockdown)
[17] = 0.025 µM, library screen: screen1, EWS-FLI1 expression: high (no doxycycline)
[18] = 0.025 µM, library screen: screen1, EWS-FLI1 expression: low (doxycycline-induced shRNA knockdown)
[19] = 0.25 µM, library screen: screen1, EWS-FLI1 expression: high (no doxycycline)
[20] = 0.25 µM, library screen: screen1, EWS-FLI1 expression: low (doxycycline-induced shRNA knockdown)
[21] = 2.5 µM, library screen: screen1, EWS-FLI1 expression: high (no doxycycline)
[22] = 2.5 µM, library screen: screen1, EWS-FLI1 expression: low (doxycycline-induced shRNA knockdown)
[23] = 25 µM, library screen: screen1, EWS-FLI1 expression: high (no doxycycline)
[24] = 25 µM, library screen: screen1, EWS-FLI1 expression: low (doxycycline-induced shRNA knockdown)

Measured: cell viability (log2)

Cc1c(N)nc(C(CC(N)=O)NCC(N)C(N)=O)nc1C(=O)NC(C(=O)NC(C)C(O)C(C)C(=O)NC(C(=O)NCCc1nc(-c2nc(C(=O)NCCC[S+](C)C)cs2)cs1)C(C)O)C(O[C@@H]1O[C@@H](CO)[C@@H](O)[C@H](O)[C@@H]1O[C@H]1O[C@H](CO)[C@@H](O)[C@H](OC(N)=O)[C@@H]1O)c1cnc[nH]1 (stereo partly specified)
inactive: [1] 0.0914 | [2] 0.135 | [3] 0.115 | [4] 0.0961 | [5] 0.0288 | [6] 0.0331 | [7] 0.152 | [8] 0.1 | [9] 0.12 | [10] 0.0649 | [11] 0.18 | [12] 0.0742

O=C(CCCN1CCC2(CC1)C(=O)N(CCc1ccc(N=C=S)cc1)CN2c1ccccc1)c1ccc(F)cc1
inactive: [13] 0.156 | [14] 0.15 | [15] 0.122 | [16] 0.0672

C[C@@]12C(=O)OC(=O)[C@]1(C)[C@H]1CC[C@@H]2O1
inactive: [17] 0.0446 | [18] 0.00348 | [19] 0.0474 | [20] -0.0807 | [13] 0.254 | [14] 0.0884 | [21] 0.0534 | [22] 0.0478 | [15] 0.0871 | [16] 0.00613 | [23] 0.0285 | [24] -0.0214

CC1(C(=O)O)C2CCC(O2)C1(C)C(=O)O (stereo unspecified)
active: [23] -0.932 | [24] -0.597
inactive: [17] 0.144 | [18] -0.0798 | [19] 0.0748 | [20] -0.099 | [13] 0.137 | [14] 0.0724 | [21] -0.00382 | [22] -0.0912 | [15] 0.0145 | [16] 0.0152

N[C@@]1(C(=O)O)CC[C@@H](C(=O)O)C1
inactive: [13] 0.102 | [14] 0.109 | [15] 0.101 | [16] 0.133

S=C(NC1CCCCC1)N1CCC(c2cnc[nH]2)CC1
inactive: [13] 0.127 | [14] 0.0827 | [15] 0.121 | [16] 0.058

CCC(C)c1cnc(CC(C)C)c(=O)n1O (stereo unspecified)
inactive: [19] 0.088 | [20] 0.0724 | [21] 0.0675 | [22] 0.0404

CCOC(=O)c1cncn1C(C)c1ccccc1 (stereo unspecified)
inactive: [1] 0.148 | [2] 0.103 | [3] 0.128 | [4] 0.0765 | [5] 0.0647 | [6] 0.0966 | [7] 0.203 | [8] 0.0919 | [9] 0.131 | [10] 0.046 | [11] 0.154 | [12] 0.157

N#C/C(=C\c1cccc(O)c1)C(=O)O
inactive: [19] 0.0765 | [20] 0.115 | [21] 0.0856 | [22] 0.0942

COc1cc2c(cc1O)CCNC2C (stereo unspecified)
inactive: [19] -0.0405 | [20] -0.0233 | [21] 0.0226 | [22] 0.0664

COc1cc2c(cc1OC)C(C)NCC2 (stereo unspecified)
inactive: [19] 0.121 | [20] 0.123 | [21] 0.193 | [22] 0.143

CC[C@H]1CN2CCc3cc(OC)c(OC)cc3[C@@H]2C[C@@H]1C[C@H]1NCCc2cc(OC)c(OC)cc21
active: [13] -0.895 | [14] -0.442 | [21] -1.08 | [22] -0.152 | [15] -2.19 | [16] -1.21 | 25 µM, library screen: screen2, EWS-FLI1 expression: high (no doxycycline) -2.91 | 25 µM, library screen: screen2, EWS-FLI1 expression: low (doxycycline-induced shRNA knockdown) -1.84
inactive: 0.025 µM, library screen: screen2, EWS-FLI1 expression: high (no doxycycline) 0.187 | 0.025 µM, library screen: screen2, EWS-FLI1 expression: low (doxycycline-induced shRNA knockdown) 0.0478 | [19] 0.11 | [20] 0.116

Clc1ccc(Cl)cc1
inactive: [19] 0.0995 | [20] 0.0885 | [21] 0.0618 | [22] 0.0905

CC[C@@H](C)C(=O)O[C@H]1[C@H](O)[C@H]2[C@@H](CN3C[C@@H](C)CC[C@H]3[C@@]2(C)O)[C@@H]2C[C@]34O[C@]5(O)[C@@H](OC(=O)[C@@](C)(O)CC)CC[C@@]3(C)[C@@H]5[C@@H](OC(C)=O)[C@@H](OC(C)=O)[C@H]4[C@@]21O
inactive: [19] -0.0817 | [20] -0.0114 | [21] 0.16 | [22] -0.013
